NOD2-RIPK2 inh: NOD2-RIPK2 binding disruptors in cells, primary screen, fluorescence, CHO cells, BLA complementation; Receptor-interacting serine/threonine-protein kinase 2 (Homo sapiens), O43353; CCF4 ratio; inhibition, % at 4.98 µM; 360,000 tested, 0.38% active; AID 624267, 2012; in the data active means inhibition above about 21%;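 further: 0% = vehicle only and 100% = reference blocker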
ABHD5-PLIN5 inh: ABHD5-PLIN5 interaction inhibitors, primary screen, cell lysate, split luciferase complementation, luminescence. Perilipin-5 (Homo sapiens) + 1-acylglycerol-3-phosphate O-acyltransferase ABHD5 (Homo …. Split G. princeps luciferase complementation, 4 h. inhibition, % at 4 µM. 360,000 tested, 0.78% active;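 active means inhibition above the mean inhibition across every tested compound plus 3 SD, cut at about 22% in these data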;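 further: 0% = DMSO only wells and the 100% control is not disclosed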
TLR9-MyD88 inh: inhibitors of TLR9-MyD88 association in cells, primary screen, cell-based, CHO, BLA complementation, fluorescence | Toll-like receptor 9 (Homo sapiens) + Myeloid differentiation primary response protein … | CCF4 FRET ratio | inhibition, % at 4.98 µM | 340,000 tested, 0.21% active | AID 504734, 2011;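 active means inhibition above the mean over all tested compounds plus 3 SD, cut at about 21% in these data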;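 further: 0% = DMSO only wells and 100% = clavulanate BLA inhibitor control wells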
Target sequence (Q99836 whole entry, looked up): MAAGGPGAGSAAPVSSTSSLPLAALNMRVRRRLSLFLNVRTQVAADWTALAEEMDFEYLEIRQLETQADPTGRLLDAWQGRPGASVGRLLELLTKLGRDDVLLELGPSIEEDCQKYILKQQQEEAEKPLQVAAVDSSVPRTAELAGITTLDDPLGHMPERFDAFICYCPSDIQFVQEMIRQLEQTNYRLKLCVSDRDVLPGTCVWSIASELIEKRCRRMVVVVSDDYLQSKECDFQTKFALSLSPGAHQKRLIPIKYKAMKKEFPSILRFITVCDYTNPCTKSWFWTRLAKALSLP
Target sequence (Q9NR96 whole entry, looked up): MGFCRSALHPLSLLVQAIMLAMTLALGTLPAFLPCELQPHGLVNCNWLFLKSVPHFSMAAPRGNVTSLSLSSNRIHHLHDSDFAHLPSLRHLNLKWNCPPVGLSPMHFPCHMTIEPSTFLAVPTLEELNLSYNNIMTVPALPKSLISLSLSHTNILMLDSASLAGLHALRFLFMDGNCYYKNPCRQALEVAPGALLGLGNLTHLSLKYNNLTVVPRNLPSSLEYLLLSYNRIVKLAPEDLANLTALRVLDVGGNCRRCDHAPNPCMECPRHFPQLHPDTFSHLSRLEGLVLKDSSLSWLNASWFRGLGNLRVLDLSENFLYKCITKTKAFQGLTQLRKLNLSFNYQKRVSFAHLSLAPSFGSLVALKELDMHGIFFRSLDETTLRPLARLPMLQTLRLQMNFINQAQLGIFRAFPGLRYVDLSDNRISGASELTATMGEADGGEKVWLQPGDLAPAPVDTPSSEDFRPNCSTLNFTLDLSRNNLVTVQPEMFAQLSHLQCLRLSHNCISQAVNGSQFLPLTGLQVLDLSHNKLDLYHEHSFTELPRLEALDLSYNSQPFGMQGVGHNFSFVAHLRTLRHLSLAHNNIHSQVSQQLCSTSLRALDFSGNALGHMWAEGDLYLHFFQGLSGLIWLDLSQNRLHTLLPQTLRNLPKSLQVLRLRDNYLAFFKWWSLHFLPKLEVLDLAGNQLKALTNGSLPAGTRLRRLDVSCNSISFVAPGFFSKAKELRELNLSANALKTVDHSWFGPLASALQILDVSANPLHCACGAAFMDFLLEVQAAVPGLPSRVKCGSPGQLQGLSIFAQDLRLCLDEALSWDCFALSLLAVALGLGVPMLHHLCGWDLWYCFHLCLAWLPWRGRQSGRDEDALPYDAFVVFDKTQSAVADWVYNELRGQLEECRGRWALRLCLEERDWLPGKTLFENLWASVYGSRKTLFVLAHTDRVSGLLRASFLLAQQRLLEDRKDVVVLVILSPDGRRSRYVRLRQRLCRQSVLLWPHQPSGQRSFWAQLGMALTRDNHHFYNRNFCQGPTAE
B2AR ag: beta2AR agonists driving receptor internalization, primary screen, cell-based, FAP fluorogen, flow cytometry; Beta-2 adrenergic receptor (Homo sapiens), P07550; Am2.2-beta2AR cells; response, % (concentration not given with the values); 340,000 tested, 0.43% active;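 active means response above a set limit, near 3 SD of response in nonfluorescent compounds, cut at about 42% in these data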
NTR1 ag: agonists of human NTR1, primary screen, imaging, U2OS cells, beta-arrestin-GFP, high content; activation, % at 20 µM; AID 493036, 2011; NTR1-U2OS beta-arrestin-GFP spot imaging, agonist mode; 330,000 tested, 0.17% active; Neurotensin receptor type 1 (Homo sapiens), P30989;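 active means activation at or above 40% of the spot to cytoplasm intensity ratio, with at least 20 cells analyzed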;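 further: 0% = DMSO without peptide and 100% = 100 nM NTR1 peptide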
TLR4 MyD88 comp: inhibitors of TLR4-MyD88 association in cells, primary screen, cell-based, HeLa CL3-4, BLA complementation, FRET ratio. Toll-like receptor 4 (Homo sapiens) + Myeloid differentiation primary response protein …. HeLa CL3-4 TLR4/MyD88 BLA complementation. inhibition, % at 8.4 µM. 200,000 tested, 0.18% active. AID 861, 2007; in the data active means inhibition above about 25%;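 further: 0% = vehicle and 100% = reference inhibitor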
B2AR ag CP1: beta2AR agonists via receptor internalization, confirmation, cell-based, FAP fluorogen, flow cytometry, single point, cherry pick 1; shares compounds with B2AR ag; Am2.2-beta2AR cells, FAP surface receptor; stronger effect = lower value; percent response (surface receptor), % at 10 µM; 1,100 tested, 25% active; AID 540358, 2011;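 active means surface receptor percent response at or below 58%, roughly 3 SD from nonfluorescent compounds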
B2AR FAP counter: flagged in Am2.2 fluorescence counterscreen for beta-2AR agonists; calls only at 10 µM; AID 588765; 1,100 tested, under 10 active; shares compounds with B2AR ag; Am2.2 cells, FAP fluorogen flow cytometry; stronger effect = lower value;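 active means percent response below a set limit in fluorescence channel 1 and below 50% in channel 8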
Numbers without * were called inactive; i = inactive; x = no result given; + = active, no number. A selection: hits, their analogues and other compounds. The true share with any hit is near 1.5%.

SMILES | NOD2-RIPK2 inh | ABHD5-PLIN5 inh | TLR9-MyD88 inh | B2AR ag | NTR1 ag | TLR4 MyD88 comp | B2AR ag CP1 | B2AR FAP counter
Cc1ccc(OCC(=O)N2CCN(Cc3ccc([N+](=O)[O-])cc3)CC2)cc1 | -12.6 | 1.9 | -6.8 | 0.3 | 0.6 | x | x | x
COc1ccc(OC)c([C@@H](O)[C@H](C)NC(C)(C)C)c1 | -16.8 | -3.5 | -12.6 | -4.7 | 2.1 | -4.8 | 121.0 | i
CC(=O)c1c(O)n(-c2cccc(Cl)c2)c(=O)[nH]c1=O (tested in a mixture with another compound) | 2.0 | 12.5 | -3.4 | 2.4 | 0.5 | x | x | x
CC(NCc1ccccc1Cl)C(O)c1ccccc1 (configuration not stated) | -5.0 | -2.6 | 1.9 | -0.2 | -0.5 | 2.0 | 111.6 | i
COc1c(C)cc(C(=O)C2CCCN(C3CCOCC3)C2)cc1C (configuration not stated) | -0.5 | -0.2 | -15.0 | 58.4* | 0.5 | 4.4 | 125.5 | i
COc1ccc(OC)c2c1CCC1NCCOC21 (configuration not stated) | -8.3 | 11.1 | 5.3 | 1.0 | -1.6 | -9.1 | 110.5 | i
CCCCc1cc(=O)oc2cc(OCC(=O)N3C[C@H]4C[C@@H](C3)c3cccc(=O)n3C4)c(Cl)cc12 | 10.9 | 5.5 | -6.5 | -18.7 | 0.6 | x | x | x
CCOc1cc(CNC(C)C(O)c2ccccc2)cc(Cl)c1OCC (configuration not stated) | 7.7 | 5.8 | -5.3 | 0.1 | 2.2 | -15.7 | 112.2 | i
COc1ccc(CC(C)NCCC(c2ccccc2)c2ccccc2)cc1 (configuration not stated) | 7.6 | 1.4 | -4.6 | 20.9 | 7.0 | x | 105.5 | i
COCCOC(=O)c1c(C)n(C)c2ccc(OC(=O)N(C)C)cc12 | -1.2 | -2.8 | -11.9 | 0.6 | 1.3 | 3.2 | x | x
O=S(=O)(c1ccc(Cl)cc1)N1CCCCC1c1cccnc1 (configuration not stated) | -8.2 | -0.7 | 5.6 | -9.0 | 0.0 | -6.0 | x | x
CC12CCC3C(CCC4CC(=O)OCC43C)C1CCC2O (configuration not stated) | 5.3 | 7.5 | -8.8 | -4.3 | x | x | x | x
COc1cc(C(O)CNC(C)C)cc(F)c1OC (configuration not stated) | -38.6 | 6.4 | -3.9 | 0.9 | -1.4 | x | 112.5 | i
COc1ccc(-n2c(O)c(/C(C)=N/Nc3ccccc3)c(=O)[nH]c2=O)cc1 | -11.0 | 14.7 | 1.0 | -9.7 | -1.4 | x | x | x
COc1ccc(C2=NCC(=S)Nc3ccc(Cl)cc32)cc1Cl | -0.5 | -6.7 | 2.0 | -14.6 | 4.0 | 15.1 | x | x
CCNCC(O)c1cccc(O)c1 (configuration not stated) | -6.2 | -12.1 | -0.8 | -7.2 | 2.1 | x | 106.3 | i
COC(=O)[C@@H]1C[C@]2(C(=O)O)c3ccccc3N(OOSc3ccccc3)[C@@H]2N1C(=O)OC | -0.6 | 5.4 | 1.2 | 1.2 | 0.8 | x | x | x
CC[n+]1c(/C=C/C=C/c2ccc(N(C)C)cc2)sc2ccccc21 | 15.1 | 16.2 | -0.1 | 46.2* | 10.8 | x | 104.6 | i
O=C1CN=C(c2ccccc2)c2c(sc3c2CCCC3)N1 | -8.0 | 0.5 | 6.8 | -9.1 | -0.8 | x | x | x
Cc1ccc(-n2c(O)c(C=Nc3ccc(S(N)(=O)=O)cc3)c(=O)[nH]c2=O)cc1 | 6.1 | 7.2 | 3.3 | 2.4 | -1.2 | 6.3 | x | x
C[N+](C)(C)c1ccccc1 | -4.9 | -8.1 | 2.6 | -7.4 | 0.6 | -10.7 | x | x
CC(C)n1c(O)c(C2c3cc(Cl)ccc3Oc3[nH]c(=O)n(C(C)C)c(=O)c32)c(=O)[nH]c1=O (configuration not stated) | 2.4 | 37.2* | 10.6 | 59.0* | x | x | 47.6* | +
C[C@]12CCC3C(CC[C@@H]4C[C@H](O)CC[C@]34C)C1CCC2=O (some centres not stated) | 0.4 | 7.0 | -7.3 | 4.6 | 0.3 | x | x | x
